In PubChem BioAssay (Tox21):
Records with an inconclusive call do not appear. Active and inactive are the calls of the source. Unless noted, the call rests on the fitted dose curve; in most records, active means well fitted curve in the direction sought with a large enough effect in the repeat runs; inconclusive means weak or mixed curves; inactive means no such curve, though single readings can be large; an effect the other way counts as inactive or inconclusive.

Tests used:
[1] = qHTS assay to identify small molecule agonists of the peroxisome proliferator-activated receptor delta (PPARd) signaling pathway - cell viability counter screen (AID 743211); further: nearly all actives have a fitted effect of over 55% in size
Method in brief: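 Luminescent ATP viability assay (CellTiter-Glo, 30 min RT) in UAS-bla HEK293H cells carrying the PPAR delta reporter construct, 3000 cells/well, after a 17 h compound treatment at 37 C.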

[2] = molecular target: Peroxisome proliferator-activated receptor delta (Homo sapiens) (UniProt Q03181); test: qHTS assay to identify small molecule agonists of the peroxisome proliferator-activated receptor delta (PPARd) signaling pathway (AID 743212; calls by dose curve)
Peroxisome proliferator-activated receptor delta (Homo sapiens), sequence (Q03181 whole entry, looked up): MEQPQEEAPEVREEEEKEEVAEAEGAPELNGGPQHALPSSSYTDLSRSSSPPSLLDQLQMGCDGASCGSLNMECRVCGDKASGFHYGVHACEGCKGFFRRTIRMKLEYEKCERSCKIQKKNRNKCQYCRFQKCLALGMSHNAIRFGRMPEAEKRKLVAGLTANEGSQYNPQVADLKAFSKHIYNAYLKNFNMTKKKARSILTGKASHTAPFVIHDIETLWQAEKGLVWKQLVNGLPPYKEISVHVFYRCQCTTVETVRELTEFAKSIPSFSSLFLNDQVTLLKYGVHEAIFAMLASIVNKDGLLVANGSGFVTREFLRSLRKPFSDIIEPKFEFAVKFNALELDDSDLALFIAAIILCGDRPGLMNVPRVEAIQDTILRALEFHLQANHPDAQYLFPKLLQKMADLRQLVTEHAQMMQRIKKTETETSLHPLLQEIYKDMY
Method in brief: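 Cells expressing a UAS-driven beta-lactamase reporter (PPARd-bla HEK293H) were given test compounds after a 5 h settle and kept at 37 C. Reporter activity was then measured as FRET fluorescence using LiveBLAzer B/G substrate.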

[3] = qHTS assay to identify small molecule antagonists of the peroxisome proliferator-activated receptor delta (PPARd) signaling pathway - cell viability counter screen (AID 743213); further: nearly all actives have a fitted effect of over 50% in size
Method in brief: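 HEK293H cells with the PPARd UAS-bla reporter, co-treated 17 h at 37 C with compounds and L165041 (300 nM final), were lysed with CellTiter-Glo. Luminescence indicated viable cell content.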

[4] = qHTS assay to identify small molecule agonists of the farnesoid-X-receptor (FXR) signaling pathway - cell viability counter screen (AID 743218); further: nearly all actives have a fitted effect of over 45% in size
Method in brief: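 Viability counter screen in the same wells: CellTiter-Glo luminescence, 30 min room-temperature incubation, measured after the beta-lactamase read. Cells were GeneBLAzer FXR-UAS-bla HEK 293T, compound-treated 16 h at 37C.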

[5] = qHTS assay to identify small molecule antagonists of the farnesoid-X-receptor (FXR) signaling pathway - cell viability counter screen (AID 743221; active means well fitted cell-killing curve with a large enough effect in the repeat runs, not every such curve was filed as active; further: nearly all actives have a fitted effect of over 50% in size)
Method in brief: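 In GeneBLAzer FXR-UAS-bla HEK 293T cells stimulated with 50 uM chenodeoxycholic acid (final), compounds acted for 16 h at 37 C. Viability was assessed afterwards by CellTiter-Glo luminescence.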

[6] = qHTS assay to identify small molecule agonists of the vitamin D receptor (VDR) signaling pathway - cell viability counter screen (AID 743224); further: series mostly up to about 63 µM; nearly all actives have a fitted effect of over 50% in size
Method in brief: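 Counter screen run in the same wells as the VDR-bla reporter assay: CellTiter-Glo luminescence, 30 min at room temperature, after 16 h compound treatment at 37C of cells pre-plated for 4 h.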

[7] = qHTS assay to identify small molecule agonists of the NFkB signaling pathway (AID 1159509; active means well fitted curve in the direction sought with a large enough effect in the signal ratio in the repeat runs, not every such curve was filed as active; the % refers to the signal ratio; further: series mostly up to about 61 µM)
Method in brief: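 Agonist activity was read as beta-lactamase-driven FRET change (460 and 530 nm emission, 405 nm excitation) following 1.5 hr substrate loading at room temperature. Beforehand, ME-180 NFkB-bla reporter cells were treated with compounds for 5 hr at 37 C.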

[8] = qHTS assay to identify small molecule agonists of the endoplasmic reticulum stress response signaling pathway (AID 1159516; active means well fitted activation curve with a large enough effect in the signal ratio in the repeat runs, not every such curve was filed as active; the % refers to the signal ratio)
Method in brief: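 Ratiometric FRET readout (405 nm excitation; 460 and 530 nm emission) of a beta-lactamase gene driven by the ER stress response element, after 2 hr substrate loading. HeLa ESRE-bla cells were seeded overnight and treated with compounds for only 5 hr at 37 C.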

[9] = qHTS assay to identify small molecule antagonists of the retinoid-related orphan receptor gamma (ROR-gamma) signaling pathway - cell viability counter screen (AID 1159520); further: nearly all actives have a fitted effect of over 50% in size
Method in brief: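 Tet-on ROR gamma CHO cells (1,000/well) were plated 4 hr, given compounds in DMSO for 2 hr at 37 C, then induced with 1 uM final doxycycline for 16 hr. Viability was read as ATP by CellTiter-Glo luminescence after 30 min.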

[10] = molecular target: Nuclear receptor ROR-gamma (Homo sapiens) (UniProt P51449); test: qHTS assay to identify small molecule antagonists of the retinoid-related orphan receptor gamma (ROR-gamma) signaling pathway (AID 1159521)
Method in brief: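 CHO cells expressing RORγ under a TET-on promoter, luciferase under RORE control. Dox 1 uM final, 16 h; compounds added 2 h prior. Luminescence decrease measured.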

[11] = qHTS assay to identify small molecule agonists of the AP-1 signaling pathway - cell viability counter screen (AID 1159525; calls by dose curve; further: nearly all actives have a fitted effect of over 55% in size)
Method in brief: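 Each titration point was normalised to DMSO and tetra n-octyl ammonium bromide controls. The read was Cell Titer Glo luminescence after 30 min at RT, following 5 h compound exposure of ME-180 AP-1-bla cells at 37 °C.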

[12] = qHTS assay to identify small molecule agonists of the AP-1 signaling pathway (AID 1159526; calls by dose curve)
[13] = molecular target: Vitamin D3 receptor (Homo sapiens) (UniProt P11473); test: qHTS assay to identify small molecule antagonists of the vitamin D receptor (VDR) signaling pathway (AID 743223; active means well fitted inhibition curve with a large enough effect in the signal ratio in the repeat runs, not every such curve was filed as active; the % refers to the signal ratio)
Vitamin D3 receptor (Homo sapiens), sequence (P11473 whole entry, looked up): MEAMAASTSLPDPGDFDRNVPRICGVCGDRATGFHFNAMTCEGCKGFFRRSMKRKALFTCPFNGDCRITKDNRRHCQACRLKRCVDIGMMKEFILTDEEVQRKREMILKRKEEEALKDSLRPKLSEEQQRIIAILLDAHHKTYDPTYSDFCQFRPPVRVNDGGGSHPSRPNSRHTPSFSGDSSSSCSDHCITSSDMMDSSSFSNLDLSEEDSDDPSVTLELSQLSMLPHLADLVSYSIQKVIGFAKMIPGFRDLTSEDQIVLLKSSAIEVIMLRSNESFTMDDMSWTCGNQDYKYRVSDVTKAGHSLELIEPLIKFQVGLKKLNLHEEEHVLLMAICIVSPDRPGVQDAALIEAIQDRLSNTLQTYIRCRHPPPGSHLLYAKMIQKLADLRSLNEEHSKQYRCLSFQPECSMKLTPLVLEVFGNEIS
Method in brief: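 Agonist 1alpha,25-dihydroxyvitamin D3 (3 nM in well) was added with each compound to VDR-bla cells preincubated 4 h. Cells stood 16 h at 37C, then FRET substrate 2 h at room temperature; fluorescence intensity recorded.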

[14] = qHTS assay to identify small molecule antagonists of the vitamin D receptor (VDR) signaling pathway - cell viability counter screen (AID 743225); further: nearly all actives have a fitted effect of over 50% in size
Method in brief: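 Luminescent cell viability (CellTiter-Glo) in VDR-bla HEK 293T cells after 16 h compound exposure at 37C in the presence of 3 nM final 1-alpha,25-dihydroxy vitamin D3.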

[15] = qHTS assay to identify small molecule agonists of the endoplasmic reticulum stress response signaling pathway - cell viability counter screen (AID 1159517; calls by dose curve)
Method in brief: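 Cpd-treated ESRE-bla HeLa (5 hr, 37 C) → LiveBLAzer 2 hr RT → CellTiter-Glo 30 min RT → luminescence.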

[16] = molecular target: Bile acid receptor (Homo sapiens) (UniProt Q96RI1); test: qHTS assay to identify small molecule antagonists of the farnesoid-X-receptor (FXR) signaling pathway (AID 743217; active means well fitted inhibition curve with a large enough effect in the signal ratio in the repeat runs, not every such curve was filed as active; the % refers to the signal ratio)
Bile acid receptor (Homo sapiens), sequence (Q96RI1 whole entry, looked up): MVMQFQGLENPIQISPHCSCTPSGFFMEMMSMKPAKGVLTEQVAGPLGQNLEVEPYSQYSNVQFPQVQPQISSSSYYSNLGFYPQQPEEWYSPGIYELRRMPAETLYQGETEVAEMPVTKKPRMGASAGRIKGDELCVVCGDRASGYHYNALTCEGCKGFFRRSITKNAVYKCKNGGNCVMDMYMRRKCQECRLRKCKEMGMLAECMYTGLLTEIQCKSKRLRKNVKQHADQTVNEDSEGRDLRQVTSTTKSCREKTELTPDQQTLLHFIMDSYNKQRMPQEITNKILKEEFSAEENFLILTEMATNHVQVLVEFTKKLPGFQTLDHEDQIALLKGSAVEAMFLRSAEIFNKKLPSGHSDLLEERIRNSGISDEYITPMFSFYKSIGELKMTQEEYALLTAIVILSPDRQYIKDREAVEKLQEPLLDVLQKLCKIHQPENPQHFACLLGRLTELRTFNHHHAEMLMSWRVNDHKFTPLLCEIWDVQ
Method in brief: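 Antagonist mode: chenodeoxycholic acid at 50 uM final stimulates a UAS-driven beta-lactamase reporter in HEK 293T FXR-bla cells during 16 h, 37C compound exposure. Read-out is FRET substrate fluorescence after 2 h at room temperature.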

[17] = molecular target: Bile acid receptor (Homo sapiens) (UniProt Q96RI1); test: qHTS assay to identify small molecule agonists of the farnesoid-X-receptor (FXR) signaling pathway (AID 743220; active means well fitted activation curve with a large enough effect in the signal ratio in the repeat runs, not every such curve was filed as active; the % refers to the signal ratio)
Method in brief: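 FXR-UAS-bla HEK 293T cells carrying a UAS-driven beta-lactamase reporter were plated for 5 h at 37C/5% CO2, then exposed to DMSO-dissolved Tox21 10K compounds for 16 h at 37C. A LiveBLAzer B/G FRET substrate was loaded for 2 h at room temperature before fluorescence reading.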

[18] = molecular target: Vitamin D3 receptor (Homo sapiens) (UniProt P11473); test: qHTS assay to identify small molecule agonists of the vitamin D receptor (VDR) signaling pathway (AID 743222; calls by dose curve)
Method in brief: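 Agonist mode, beta-lactamase reporter: fluorescence from LiveBLAzer B/G FRET substrate (2 h, room temperature) read after 16 h compound treatment at 37 C of VDR-bla cells, which were pre-incubated 4 h after seeding.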

[19] = molecular target: Peroxisome proliferator-activated receptor delta (Homo sapiens) (UniProt Q03181); test: qHTS assay to identify small molecule antagonists of the peroxisome proliferator-activated receptor delta (PPARd) signaling pathway (AID 743215; active means well fitted inhibition curve with a large enough effect in the signal ratio in the repeat runs, not every such curve was filed as active; the % refers to the signal ratio;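 further: cells stimulated with agonist L165041 at 300 nM final during compound exposure; series mostly up to about 62 µM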)
Method in brief: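 Agonist L165041 (300 nM final) added with compound to PPARd-bla HEK293H UAS-bla reporter cells; 17 h incubation at 37 C. Read-out: LiveBLAzer FRET substrate, 2 h at room temperature, fluorescence intensity.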

[20] = qHTS assay to identify small molecule agonists of the NFkB signaling pathway - cell viability counter screen (AID 1159515; calls by dose curve; further: series mostly up to about 61 µM; nearly all actives have a fitted effect of over 55% in size)
Method in brief: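 Read by CellTiter-Glo luminescence (30 min, room temperature) in the wells also used for the beta-lactamase FRET read. ME-180 NFkB-bla cells at 2,000 per well were plated overnight, then exposed to compound for 5 hr at 37 C.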

Measured: Potency

Nc1ccc(NC(=O)c2ccc(N)cc2)cc1
not listed: [13] | [14] | [15] | [16] | [17] | [18] | [19] | [20]
inactive: all other assays above

COC(OC)OC
not listed: [2] | [15] | [16] | [17] | [18] | [19] | [20]
inactive: all other assays above

CC(C(=O)O)c1ccc(C(=O)c2cccs2)cc1 (stereo not given)
not listed: [2] | [8] | [16] | [17] | [18] | [19] | [20]
inactive: all other assays above

COc1cc(C(C)=O)ccc1OCCCN1CCC(c2noc3cc(F)ccc23)CC1
not listed: [12] | [15] | [16] | [17] | [18] | [19] | [20]
inactive: all other assays above

CC(=O)N[C@@H](Cc1ccc(O)cc1)C(=O)O
not listed: [15] | [16] | [17] | [18] | [19] | [20]
inactive: all other assays above

COC(=O)CC(C(C)=O)C(=O)OC (stereo not given)
not listed: [8] | [13] | [19] | [20]
inactive: all other assays above

CC/C=C\C/C=C\C/C=C\CCCCCCCC(=O)OCC
not listed: [1] | [6] | [8] | [10] | [13] | [14] | [18]
inactive: all other assays above

COc1cc(S(=O)(=O)Nc2ccccc2)c(OC)cc1N
not listed: [1] | [8] | [13] | [14] | [20]
inactive: all other assays above

Cc1cccc2sc(N)nc12
not listed: [15] | [16] | [17] | [20]
inactive: all other assays above
